What all share (details): mRNA level, 48 h; actives raise or lower the signal
Read-out in assay [1]: Cytochrome P450 7A1 (Homo sapiens) (UniProt P22680)
Kind of assay: LTEA_HepaRG_CYP7A1: Life Technologies and Expression Analysis (LTEA) Assay for Cytochrome P450 7A1 (CYP7A1) using HepaRG (AID 2283496). The essentials:
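HepaRG, 48 h exposure, 8-pt half-log series from 100 uM, 0.5% DMSO vehicle, duplicates. Readout: TaqMan qRT-PCR mRNA vs three housekeeping genes; bidirectional curve fit against DMSO baseline.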

Read-out in assay [2]: Glutathione S-Transferase (GSTA2), GSTA2 (gene 2939)
As to the kind of experiment: LTEA_HepaRG_GSTA2: Life Technologies and Expression Analysis (LTEA) Assay for Glutathione S-Transferase (GSTA2) using HepaRG (AID 2283497). The essentials:
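GSTA2 transcript levels came from Fluidigm TaqMan qRT-PCR normalized to three housekeeping genes, fitted in both directions against DMSO. HepaRG cultures received chemicals for 48 h in serum-free induction medium (0.5% DMSO), 8 half-log concentrations up to 100 uM, duplicate.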

Read-out in assay [3]: growth arrest and DNA damage 45 (GADD45G), GADD45G (gene 10912)
Kind of assay: LTEA_HepaRG_GADD45G: Life Technologies and Expression Analysis (LTEA) Assay for growth arrest and DNA damage 45 (GADD45G) using HepaRG (AID 2283499). The essentials:
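GADD45G transcript level by qRT-PCR (housekeeping-normalized: ACTB, GAPDH, POLR2A) after 48 h chemical treatment of a single HepaRG lot in serum-free induction medium; eight-point half-log series up to 100 uM in 0.5% DMSO, duplicates, up- or down-regulation scored.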

Read-out in assay [4]: Glutamate-cysteine ligase regulatory (GCLM), GCLM (gene 2730)
Kind of assay: LTEA_HepaRG_GCLM: Life Technologies and Expression Analysis (LTEA) Assay for Glutamate-cysteine ligase regulatory (GCLM) using HepaRG (AID 2283500). The essentials: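 GCLM expression quantified by qRT-PCR, normalized to three housekeeping genes, after 48 h chemical treatment of HepaRG cells in duplicate at 8 concentrations (top 100 uM, half-log steps, 0.5% DMSO). Changes fitted both directions against vehicle.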

Read-out in assay [5]: Glutathione S-transferase M3 (GSTM3), GSTM3 (gene 2947)
Kind of assay: LTEA_HepaRG_GSTM3: Life Technologies and Expression Analysis (LTEA) Assay for Glutathione S-transferase M3 (GSTM3) using HepaRG (AID 2283501). The method in brief: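 GSTM3 transcript levels came from Fluidigm TaqMan qRT-PCR normalized to three housekeeping genes, fitted in both directions against DMSO. HepaRG cultures received chemicals for 48 h in serum-free induction medium (0.5% DMSO), 8 half-log concentrations up to 100 uM, duplicate.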

Read-out in assay [6]: Heat shock 70 kDa protein 1 (HSPA1A), gene 3303
As to the kind of experiment: LTEA_HepaRG_HSPA1A: Life Technologies and Expression Analysis (LTEA) Assay for Heat shock 70 kDa protein 1 (HSPA1A) using HepaRG (AID 2283502). The essentials: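 HSPA1A expression measured by qRT-PCR with ACTB/GAPDH/POLR2A normalization; curves fitted in both directions relative to DMSO vehicle. Exposure: 48 h in HepaRG cells, duplicate 8-point half-log series from 100 uM, 0.5% DMSO, serum-free induction medium.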

Read-out in assay [7]: Hypoxia-inducible factor 1-alpha (Homo sapiens) (UniProt Q16665)
As to the kind of experiment: LTEA_HepaRG_HIF1A: Life Technologies and Expression Analysis (LTEA) Assay for Hypoxia-inducible factor 1 (HIF1A) Trancription factor using HepaRG (AID 2283503). The essentials:
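HIF1A transcript level read by qRT-PCR (ACTB, GAPDH, POLR2A normalization) after 48 h chemical exposure of HepaRG cultures. Eight half-log concentrations, top 100 uM, 0.5% DMSO vehicle, duplicates; bidirectional curve fit against DMSO baseline.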

Read-out in assay [8]: 3-Hydroxy-3-Methylglutaryl-CoA Synthase 2 (HMGCS2), HMGCS2 (gene 3158)
Kind of assay: LTEA_HepaRG_HMGCS2: Life Technologies and Expression Analysis (LTEA) Assay for 3-Hydroxy-3-Methylglutaryl-CoA Synthase 2 (HMGCS2) using HepaRG (AID 2283504). The method in brief:
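Readout is HMGCS2 transcript by qRT-PCR, housekeeping-normalised (ACTB/GAPDH/POLR2A) and fitted bidirectionally against 0.5% DMSO. Differentiated HepaRG cells received chemicals 48 h, duplicate wells, eight half-log concentrations topping at 100 uM.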

Read-out in the next assay: HGF (gene 3082)
Kind of assay: LTEA_HepaRG_HGF: Life Technologies and Expression Analysis (LTEA) Assay for Hepatocyte Growth Facto (HGF) using HepaRG (AID 2283505). The method in brief:
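HGF transcript was quantified by TaqMan qRT-PCR against three housekeeping genes after 48 h treatment of HepaRG cells. Exposure ran in duplicate over eight half-log steps topping at 100 uM in 0.5% DMSO vehicle.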

Read-out in assay [9]: Insulin Like Growth Factor 1 (IGF1), IGF1 (gene 3479)
As to the kind of experiment: LTEA_HepaRG_IGF1: Life Technologies and Expression Analysis (LTEA) Assay for Insulin Like Growth Factor 1 (IGF1) using HepaRG (AID 2283506). The method in brief: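 Expression measured by TaqMan qRT-PCR on a Fluidigm array, with three housekeeping genes for normalisation, after 48 h treatment of HepaRG cells. Top concentration 100 uM with half-log steps, 0.5% DMSO vehicle, bidirectional fit.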

Read-out in assay [10]: Intercellular Adhesion Molecule 1 (ICAM1), ICAM1 (gene 3383)
As to the kind of experiment: LTEA_HepaRG_ICAM1: Life Technologies and Expression Analysis (LTEA) Assay for Intercellular Adhesion Molecule 1 (ICAM1) using HepaRG (AID 2283507). The essentials: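 ICAM1 transcript levels measured by qRT-PCR, normalized to three housekeeping genes (ACTB, GAPDH, POLR2A), after 48 h chemical exposure of HepaRG cells. Duplicate eight-point half-log series from 100 uM in 0.5% DMSO; gain or loss fitted against vehicle.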

Read-out in assay [11]: Insulin-like growth factor-binding protein 1 (IGFBP1), IGFBP1 (gene 3484)
As to the kind of experiment: LTEA_HepaRG_IGFBP1: Life Technologies and Expression Analysis (LTEA) Assay for Insulin-like growth factor-binding protein 1 (IGFBP1) using HepaRG (AID 2283508). The method in brief:
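Read-out is qRT-PCR transcript level normalized to three housekeeping genes, fitted in both directions against 0.5% DMSO. Differentiated HepaRG cells received eight half-log concentrations (top 100 uM) in duplicate for 48 h in serum-free induction medium.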

Read-out in assay [12]: Interleukin 6 Receptor (IL6R), IL6R (gene 3570)
As to the kind of experiment: LTEA_HepaRG_IL6R: Life Technologies and Expression Analysis (LTEA) Assay for Interleukin 6 Receptor (IL6R) using HepaRG (AID 2283510). The essentials: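 IL6R transcript level by qRT-PCR after 48 h chemical exposure (8-point, half-log, max 100 uM, 0.5% DMSO vehicle) of HepaRG cells in serum-free induction medium. Normalized to three housekeeping genes; curves fitted in both directions relative to DMSO.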

Read-out in assay [13]: Potassium channel subfamily K member 1 (KCNK1), KCNK1 (gene 3775)
Kind of assay: LTEA_HepaRG_KCNK1: Life Technologies and Expression Analysis (LTEA) Assay for Potassium channel subfamily K member 1 (KCNK1) using HepaRG (AID 2283511). The essentials: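 KCNK1 transcript measured by TaqMan qRT-PCR against three housekeeping genes, after HepaRG cells were treated 48 h with eight half-log concentrations (top 100 uM, 0.5% DMSO). Curves fitted bidirectionally relative to vehicle.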

Read-out in assay [14]: Keratin 19 (KRT19), KRT19 (gene 3880)
Kind of assay: LTEA_HepaRG_KRT19: Life Technologies and Expression Analysis (LTEA) Assay for Keratin 19 (KRT19) using HepaRG (AID 2283512). The essentials: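 KRT19 transcript measured by TaqMan qRT-PCR, referenced to three housekeeping genes, after HepaRG cells received test chemicals for 48 h. Eight half-log concentrations, top 100 uM, 0.5% DMSO vehicle; increases and decreases both fitted.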

Read-out in assay [15]: JUN Transcription Factor, JUN (gene 3725)
As to the kind of experiment: LTEA_HepaRG_JUN: Life Technologies and Expression Analysis (LTEA) Assay for JUN Transcription Factor using HepaRG (AID 2283513). The method in brief:
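mRNA measured by TaqMan qRT-PCR after 48 h chemical exposure of HepaRG cultures; normalization to three housekeeping genes. Duplicate eight-point half-log curves from 100 uM in 0.5% DMSO; gain or loss fitted against DMSO baseline.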

Read-out in assay [16]: Lipase C (LIPC), LIPC (gene 3990)
Kind of assay: LTEA_HepaRG_LIPC: Life Technologies and Expression Analysis (LTEA) Assay for Lipase C (LIPC) using HepaRG (AID 2283514). The essentials: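 LIPC expression was quantified by qRT-PCR against three housekeeping genes (ACTB, GAPDH, POLR2A). Differentiated human HepaRG cells received eight half-log doses (top 100 uM, 0.5% DMSO) in duplicate for 48 h; fitting bidirectional relative to DMSO.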

Read-out in assay [17]: Lipoprotein lipase (LPL), LPL (gene 4023)
Kind of assay: LTEA_HepaRG_LPL: Life Technologies and Expression Analysis (LTEA) Assay for Lipoprotein lipase (LPL) using HepaRG (AID 2283515). The essentials:
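LPL transcript levels quantified by TaqMan qRT-PCR against three housekeeping genes after 48 h chemical treatment of HepaRG cells. Eight-point half-log series from 100 uM in 0.5% DMSO, tested in duplicate; bidirectional fitting versus vehicle.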

Read-out in assay [18]: Interleukin 6 (IL6), IL6 (gene 3569)
Kind of assay: LTEA_HepaRG_IL6: Life Technologies and Expression Analysis (LTEA) Assay for Interleukin 6 (IL6) using HepaRG (AID 2283509). The essentials:
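Transcript levels, normalized to three housekeeping genes, were quantified by qRT-PCR after 48 h chemical treatment of HepaRG cells. Eight-point half-log series from 100 uM in 0.5% DMSO, duplicates. Fitted both directions against DMSO baseline.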

The values that follow come from PubChem BioAssay (EPA / NIEHS).

Calls of active or inactive are those of the source. How the source made its calls: active means hit-call score of the fitted dose curve at least 0.9, where 1 is the maximum; inactive means score below 0.9.

Chain of Hypoxia-inducible factor 1-alpha (Homo sapiens) (Q16665 whole entry, looked up): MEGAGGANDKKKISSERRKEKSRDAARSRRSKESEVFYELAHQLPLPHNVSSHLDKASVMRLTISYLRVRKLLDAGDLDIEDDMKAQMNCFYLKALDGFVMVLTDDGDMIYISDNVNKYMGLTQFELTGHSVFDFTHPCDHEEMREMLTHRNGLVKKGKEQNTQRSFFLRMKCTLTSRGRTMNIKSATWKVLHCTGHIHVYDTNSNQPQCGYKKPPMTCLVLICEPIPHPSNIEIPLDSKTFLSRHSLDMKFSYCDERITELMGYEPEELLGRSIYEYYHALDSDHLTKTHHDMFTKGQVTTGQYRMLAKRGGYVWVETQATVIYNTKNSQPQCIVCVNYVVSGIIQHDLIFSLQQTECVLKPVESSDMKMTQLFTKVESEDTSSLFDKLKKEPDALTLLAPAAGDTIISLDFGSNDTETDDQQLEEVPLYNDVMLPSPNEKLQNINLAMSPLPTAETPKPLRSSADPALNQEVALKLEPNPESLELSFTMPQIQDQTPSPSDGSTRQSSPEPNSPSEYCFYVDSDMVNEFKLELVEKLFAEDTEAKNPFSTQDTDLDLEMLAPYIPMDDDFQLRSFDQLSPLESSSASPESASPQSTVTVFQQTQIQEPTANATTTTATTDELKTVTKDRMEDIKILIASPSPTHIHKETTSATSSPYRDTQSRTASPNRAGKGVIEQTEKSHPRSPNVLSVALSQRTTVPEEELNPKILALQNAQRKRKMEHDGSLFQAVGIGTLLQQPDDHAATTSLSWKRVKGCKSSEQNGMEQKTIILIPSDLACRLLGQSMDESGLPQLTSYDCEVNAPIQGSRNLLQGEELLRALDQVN

Consider `CCCc1ccccc1`, for which the outcome in assay [1], in assay [2], in assay [3], in assay [4], in [5] and in assay [6] was inactive. Further, the call (in assay [7]; in assay [8]; in the assay with HGF (gene 3082); in assay [9]; in assay [10]; in assay [11]) was inactive. Further, the result in assay [12], in assay [13], in assay [14], in assay [15], in assay [16] and in assay [17] was inactive.

Take `Cn1c(=O)c2[nH]cnc2n(C)c1=O`: the call in [1], in assay [2], in assay [3], in assay [4], in assay [6] and in assay [8] was inactive. In addition, the compound was called inactive (with HGF (gene 3082); in assay [9]; in [12]; in assay [13]; in [14]; in [15]). In addition, the call in assay [16] and in assay [17] was inactive.

Consider `c1ccc2cc3ccccc3cc2c1`, for which the call in assay [1], in [2], in [3], in [4], in [6] and in assay [7] was inactive. Besides, the compound was classed as inactive (in assay [8]; with HGF (gene 3082); in assay [9]; in [10]; in assay [11]; in assay [18]). Besides, the call in assay [12], in assay [13], in assay [14], in [15], in assay [16] and in [17] was inactive.

Turning to `CNC(C)=O`, the result in assay [1], in [2], in assay [3], in assay [4], in [6] and in assay [7] was inactive. Besides, the outcome (in assay [8]; with HGF (gene 3082); in assay [9]; in assay [10]; in [11]; in assay [12]) was inactive. For the same compound, the result in assay [13], in assay [14], in [15], in assay [16] and in [17] was inactive.

As for `O=c1[nH]cnc2c1ncn2[C@H]1CC[C@@H](CO)O1`, the outcome in [1], in assay [2], in [3], in [4], in assay [6] and in assay [7] was inactive. Moreover, the compound was classed as inactive (in [8]; in the assay with HGF (gene 3082); in assay [9]; in assay [10]; in assay [11]; in [18]). Also, the compound was called inactive in [12], in assay [13], in assay [14], in assay [15], in [16] and in assay [17].

Usually AC50 stands for the midpoint of the concentration-response curve, whichever way the signal moves. For the compound `CC(C)c1nnc2ccc(-c3ocnc3-c3cc(F)ccc3F)cn12`, the AC50 in assay [1] was 25.2 µM (active); in assay [2] it was 80.5 µM (active); in assay [3], 0.0565 µM (active); in assay [8], 59.1 µM (active); in assay [9], 66.1 µM (active); in assay [11] it was 12.8 µM (active). Moreover, the AC50 in [14] is 18.7 µM (active); in assay [16], 83.4 µM (active). For the same compound, the compound was classed as inactive in assay [4], in assay [6], in assay [7], in [10], in assay [12] and in assay [13]. The outcome in assay [15] and in [17] was inactive.

As for `OCCOCCOCCO`, the call in [1], in assay [2], in assay [3], in assay [4], in [5] and in [6] was inactive. In addition, the call (in assay [7]; in [8]; in the assay with HGF (gene 3082); in assay [9]; in assay [10]; in [11]) was inactive. Further, the outcome in assay [12], in assay [13], in assay [14], in assay [15], in assay [16] and in assay [17] was inactive.
